FXN GAA850 act: FXN promoter activators, primary screen, cell-based, luciferase luminescence, HEK293 lucGAA850; 0.56% of 360,000 active; HEK293 lucGAA850 FXN promoter luciferase reporter, 24 h; percent of 10 µM SAHA response; AID 540364, 2011; activation, % at 6 µM;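 active = activation above the average of all compounds screened plus 3 SD, cutoff fixed separately per campaign, cut at about 7.5% in these data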;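 also: 0% = DMSO wells and 100% = 10 µM SAHA wells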
Wnt bcat act: Wnt/beta-catenin pathway activators, primary screen, cell-based, plate reader, single point; Wnt/beta-catenin reporter cell assay, activator; activation, % at 9.35 µM; 1.2% of 300,000 active; AID 743398, 2014; in the data active = activation above about 30%, passing the limit was not always enough; inconclusive = no clear call, values can overlap the other calls;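 also: 0% = neutral control wells and 100% = positive control wells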
MITF TRPM1 HTS: activators of MITF-driven TRPM1 promoter reporter, primary screen, cell-based, SK-MEL-5, luciferase, single point. SK-MEL-5 TRPM1-promoter luciferase, 24 h; % of positive control, neutral wells = 0. AID 588334, 2011. activation, % at 12.5 µM. 0.75% of 300,000 active;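 active = mean activation of at least 80% with every replicate also reaching 80%; inconclusive = mean reaches 80% but some replicate falls short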;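 also: 0% = neutral control wells and 100% = parthenolide positive control wells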
esBAF inh: Bmi1 luciferase reporter increase in mESCs, primary screen, esBAF inhibitor project, mouse ES cells, Bmi1 luciferase knock-in, single point. 24 h; 100% = twice the neutral-well signal. reporter increase, % at 12.5 µM. 2% of 350,000 active. AID 602393, 2012; in the data active = activation above about 40%; inconclusive = no clear call, values can overlap the other calls;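 also: 0% = median of the plate's neutral control wells and 100% = double that signal; a rise in the Bmi1 reporter signal indicates esBAF inhibition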
AHR activator: AHR activators, primary screen, cell-based, luminescence, luciferase reporter, human. AHR-responsive luciferase reporter cells. 2.5% of 320,000 active. activation, % at 5 µM. Aryl hydrocarbon receptor (Homo sapiens), P35869; in the data active = activation above about 47%;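 also: 0% = vehicle wells and 100% = reference agonist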
Target sequence (P35869 whole entry, looked up): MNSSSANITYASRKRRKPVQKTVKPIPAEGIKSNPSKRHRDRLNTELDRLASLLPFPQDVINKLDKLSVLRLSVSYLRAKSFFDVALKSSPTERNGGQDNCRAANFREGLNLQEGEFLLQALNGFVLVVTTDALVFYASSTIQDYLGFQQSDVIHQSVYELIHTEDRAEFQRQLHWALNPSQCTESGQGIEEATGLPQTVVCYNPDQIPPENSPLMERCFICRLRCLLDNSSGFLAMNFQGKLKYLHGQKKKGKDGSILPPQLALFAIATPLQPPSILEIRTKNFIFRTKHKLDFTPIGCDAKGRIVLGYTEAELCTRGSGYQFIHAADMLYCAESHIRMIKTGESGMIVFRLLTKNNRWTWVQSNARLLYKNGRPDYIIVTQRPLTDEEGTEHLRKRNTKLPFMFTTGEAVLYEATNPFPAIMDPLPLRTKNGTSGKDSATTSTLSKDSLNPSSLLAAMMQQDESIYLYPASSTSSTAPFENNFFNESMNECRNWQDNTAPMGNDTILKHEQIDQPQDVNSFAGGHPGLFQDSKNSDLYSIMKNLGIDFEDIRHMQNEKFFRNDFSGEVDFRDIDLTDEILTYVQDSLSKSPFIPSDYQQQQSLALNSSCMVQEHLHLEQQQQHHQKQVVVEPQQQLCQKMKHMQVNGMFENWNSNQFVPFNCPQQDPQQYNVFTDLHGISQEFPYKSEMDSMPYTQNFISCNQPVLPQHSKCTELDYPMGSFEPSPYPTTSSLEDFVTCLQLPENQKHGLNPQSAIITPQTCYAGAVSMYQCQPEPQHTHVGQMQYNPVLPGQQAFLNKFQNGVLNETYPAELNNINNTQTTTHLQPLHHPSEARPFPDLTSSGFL
Active calls of the source: *; ? = inconclusive; · = no result given. An excerpt weighted towards active compounds, which were near 4.2% of everything screened.

SMILES | FXN GAA850 act | Wnt bcat act | MITF TRPM1 HTS | esBAF inh | AHR activator
CCc1ccn2cc(-c3ccc4c(c3)OCO4)nc2c1 | -9 | -5 | · | · | -9
COCc1cc(C)nc2sc(C(=O)Nc3nccs3)c(N)c12 | 2 | 6 | · | 56* | 12
O=C(Nc1ccc(O)c(-c2nc3ccccc3s2)c1)c1cc(=O)c2ccccc2o1 | -1 | -3 | -6 | · | 2
O=C(Nc1ccc(NC(=O)c2ccccc2F)cn1)c1ccco1 | 1 | -1 | -2 | -44 | -4
O=c1cc(-c2ccc(O)cc2)oc2ccc(O)cc12 | 1 | 56* | 78 | 37 | 1
O=C(Nc1ccc(Cl)cc1)c1ccco1 | 3 | 45* | 45 | 37 | 21
COc1ccccc1OCCNC(=O)c1ccc2c(c1)CCC2 | 4 | 14 | ? | 49* | 15
CCC(=O)N[C@H]1C=C[C@H](CC(=O)NCc2cc(F)cc(F)c2)O[C@@H]1CO | · | · | · | -2 | ·
Cc1ccc(-c2nc(SCC(=O)NCC3CCCO3)c(-c3ccc(C)cc3)[nH]2)cc1 (stereo not drawn) | 0 | 2 | · | -8 | 54*
CC(C)NC(=O)N(C)C[C@@H]1Oc2cc(C#Cc3ccc(F)cc3)ccc2S(=O)(=O)N([C@H](C)CO)C[C@@H]1C | · | · | · | 1 | ·
N/C(=N\OC(=O)c1ccccc1Br)c1ccc([N+](=O)[O-])cc1 | 3 | 7 | · | 50* | 20
CCOC(=O)C1(Cc2cccc(OC)c2)CCCN(C(=O)c2cc(C)on2)C1 (stereo not drawn) | 4 | 12 | 31 | 48* | 2
CO[C@@H]1CN(C)C(=O)c2ccc(NC(=O)C3CC3)cc2OC[C@@H](C)N(C(=O)c2ccncc2)C[C@H]1C | · | · | · | 4 | ·
Cc1csc2ncc(C(=O)Nc3ccc(C(F)(F)F)cc3)c(=O)n12 | 0 | -1 | -8 | -1 | 58*
Fc1ccc(-c2nc3ccccn3c2NCc2ccc3c(c2)OCO3)cc1 | 2 | -2 | 18 | 7 | 33
C[C@@H]1CCCCO[C@H](CN(C)CC2CCCCC2)[C@H](C)CN([C@@H](C)CO)C(=O)c2cc(NC(=O)Nc3ccc(C(F)(F)F)cc3)ccc2O1 | · | · | · | -89 | ·
C[C@@H]1CCCCO[C@H](CN(C)S(=O)(=O)c2ccc(F)cc2)[C@@H](C)CN([C@@H](C)CO)C(=O)c2cc(NS(=O)(=O)c3ccccc3)ccc2O1 | · | · | · | 2 | ·
O=[N+]([O-])c1cccc(COc2ccc(CN3CCOCC3)cc2)c1 | 3 | 9 | 111* | -17 | ·
COc1ccc(S(=O)(=O)Nc2cc(SCC(=O)O)c(O)c3ccccc23)cc1 | 3 | 8 | -64 | 2 | 66*
NC(=O)c1cnn(-c2cc(Oc3ccccc3)ncn2)c1N | 7 | 8 | 87* | 37 | 0
Cc1noc(C)c1NC(=O)N[C@H]1CC[C@@H](CCNC(=O)C2CCCC2)O[C@H]1CO | · | · | · | -1 | ·
O=c1[nH]c(CSc2nc3ccccc3s2)nc2ccccc12 | 1 | 28 | 30 | 47* | 66*
CC(C)(C)c1ccc(-c2nnc(N)s2)cc1 | 6 | 9 | 60 | 30 | 63*
COC(=O)c1ccc(NC(=S)Nc2ccc3ccccc3c2)cc1 | 1 | · | 1 | 16 | 26
O=C(Nc1ccc(CN2CCOCC2)cc1)c1cc2ccccc2o1 | 4 | · | 105* | 25 | 0
SMILES | FXN GAA850 act | Wnt bcat act | MITF TRPM1 HTS | esBAF inh | AHR activator
CCC(=O)Oc1ccc(-c2cnc3ccccc3n2)cc1 | 7 | 28 | 50 | 30 | 0
Cc1cccc(NC(=O)c2ccc3c(c2)OCCO3)n1 | 2 | · | 39 | 11 | 10
Cc1ccc2oc(C(=O)Nc3nnc(CC(C)C)s3)c(C)c2c1 | 0 | 0 | 26 | · | -4
COc1cc(OC)c(C(=O)NCc2ccco2)cc1OC | 1 | -1 | · | 0 | 10
CN(C)CC(=O)N[C@@H]1CC[C@H](CCNS(=O)(=O)c2ccccc2)O[C@@H]1CO | · | · | · | 5 | ·
CCN(c1ccccc1)S(=O)(=O)c1ccc(Cl)c(NC(=O)COC(=O)c2cc(O)c3ccccc3c2O)c1 | · | · | · | · | 123*
CC(C)Oc1ccc(C(=O)NC2CCS(=O)(=O)C2)cc1 (stereo not drawn) | 0 | · | 1 | 2 | 5
CN1CCN(c2nc(-c3cc4ccccc4o3)cs2)CC1 | 3 | · | 30 | · | 14
CN(C)CCCNC(=O)C[C@H]1CC[C@@H]2[C@@H](COc3ccc(NC(=O)C4CCC4)cc3C(=O)N2C)O1 | · | · | · | -2 | ·
Cc1ccc(C)c(-c2csc(NC(=O)c3c(C)noc3C)n2)c1 | 1 | 0 | -14 | 3 | 8
Cc1cc2ncc(-c3ccc(Cl)cc3)cn2n1 | 5 | 17 | 91* | ? | -2
COC(=O)C[C@@H]1CC[C@H]2[C@@H](COc3ccc(NC(=O)c4cnccn4)cc3C(=O)N2C)O1 | · | · | · | -4 | ·
Cc1cc(C(=O)Nc2cccc3c2O[C@H](CN(C)C(=O)Nc2ccc(F)cc2)[C@H](C)CN([C@@H](C)CO)C3=O)n(C)n1 | · | · | · | 2 | ·
CN(C(=O)c1cc2c(s1)-c1ccccc1S(=O)(=O)C2)c1ccccc1F | 4 | 11 | -8 | 6 | 8
CN(C)c1ccc(-c2csc(C(C)(O)c3cccc(F)c3)n2)cc1 (stereo not drawn) | 2 | -5 | · | 45* | ·
CNc1cc(-c2ccc(OC)nc2)ncn1 | 5 | 20 | · | 50* | ·
CN(C)CCCNc1cc(C(C)(C)C)nc2c(-c3ccccc3)cnn12 | 3 | 43* | · | · | 2
Cc1ccc2nc(SCc3nc4ccccc4c(=O)[nH]3)[nH]c2c1 | 5 | 11 | 35 | 51* | 30
N#CC1=C(N2CCOCC2)/C(=C\c2ccccc2)CC1 | -1 | 4 | 5 | · | 49*
CC(C)NC(=O)Nc1cccc2c1O[C@@H](CN(C)S(=O)(=O)c1ccccc1)[C@@H](C)CN([C@@H](C)CO)C2=O | · | · | · | 3 | ·
Cc1ccccc1Nc1nnc(SCC2CCCCO2)s1 (stereo not drawn) | 4 | 50* | 13 | 16 | -4
CNc1cc(-c2cc(OC)ccc2OC)ncn1 | 1 | · | · | 3 | ·
Cc1ccc(S(=O)(=O)Nc2ccc3c(c2)C(=O)N([C@@H](C)CO)C[C@H](C)[C@H](CN(C)C(=O)c2ccncc2)OCCCC[C@H](C)O3)cc1 | · | · | · | 3 | ·
Cc1ccc2oc(-c3cccc(NC(=O)c4ccccn4)c3)nc2c1 | 3 | 37* | · | 40 | 13
Cc1c(C(=O)Nc2ccc(F)cc2)c2ccccn2c1CCc1ccncc1 | 3 | 4 | 56 | · | 90*
SMILES | FXN GAA850 act | Wnt bcat act | MITF TRPM1 HTS | esBAF inh | AHR activator
Cc1cc(N/N=C/c2ccco2)c2ccccc2n1 | 1 | 1 | 26 | · | 3
CCCC(=O)Nc1ccc2c(c1)C(=O)N(C)C[C@@H](OC)[C@H](C)CN(C(=O)c1ccncc1)[C@H](C)CO2 | · | · | · | -2 | ·
COc1ccc(C2=C(CN(C)C)C(c3ccccc3)c3ccccc3O2)cc1 (stereo not drawn) | -2 | · | -8 | 71* | 3
COc1ccc(/C=N/NC(=S)Nc2cc(C(F)(F)F)ccc2Cl)cc1 | 2 | 1 | · | · | 54*
COc1ccc(-c2cc(=O)c3ccccc3s2)cc1 | 5 | 0 | 40 | 12 | 94*
CCOC(=O)c1ccc(Nc2cnc3ccccc3n2)cc1 | 4 | 34* | ? | · | 1
